# Test results as given in the supplement of paper PMC3484114.
# ± gives the standard deviation.
# Test system: OVCAR-3-derived ovarian cancer stem-like cells (spheroids)
# Assay: cell growth relative to untreated control; higher = more growth (less inhibition)
# Conditions: 2.29 µM; 96 h
# Outline: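 Percent growth was calculated against untreated wells once blanks were subtracted and Grubbs outliers removed. The cells were OVCAR-3 spheroid-derived stem-like cells, trypsinized and plated at 50,000 cells/mL in stem cell medium on ultra-low attachment 96-well plates for a 24 h preincubation. They were then exposed to compounds at 2.29 uM for 96 h at 37°C, 5% CO2, in 4 replicate wells, and viability was measured by TOX8 resazurin fluorescence (ex 560/em 590 nm) after 4 h.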
row,Structure (SMILES),cell growth
1,COc1cc2c(cc1Oc1ccc(OC)c3c1CC1c4c(cc(OC)c(OC)c4-3)CCN1C)CC1c3c(cc(OC)c(OC)c3-2)CCN1C (centres undefined),101 ± 11%
2,Nc1cc2[nH]cnc2c(=O)[nH]1,77.1 ± 7.5%
3,CC(=O)NCCCCCCNC(C)=O,119 ± 7.8%
4,CCN(CC)CCOc1ccccc1/C=C/c1noc2ccccc12,79.3 ± 18%
5,CC(C)CCCCCCCCCCCCC(=O)NCC(=O)N[C@@H]1[C@@H](O)[C@H](O)[C@@H](Nc2ncnc3nc[nH]c23)O[C@H]1[C@@H](O)CO,13.2 ± 4.3%
6,CSCC(CO)NC(=O)/C=C/c1c(C)[nH]c(=O)[nH]c1=O (centres undefined),82.8 ± 9.5%
7,Nc1nc(SCc2ccccc2Cl)c2[nH]cnc2n1,106 ± 13%
8,C=C(Cl)C(Cl)(CBr)CCC(Br)C(C)(C)Cl (centres undefined),70.7 ± 16%
9,OCCNCN(CNCCO)c1nc(N(CNCCO)CNCCO)nc(N(CNCCO)CNCCO)n1,126 ± 24%
10,COC(=O)C1=CC(=O)C(C(=O)Nc2ccc(OC)cc2)C(c2ccccc2)O1 (centres undefined),96.3 ± 45%
11,NCCSSCc1ccccc1CSSCCN,109 ± 25%
12,COc1cc(O)c(Cc2ccccc2O)c(O)c1C(=O)CCc1ccccc1,86.8 ± 30%
13,CCOC(=O)Nc1cc2c(c(N)n1)N=C(c1ccccc1)CN2,89.9 ± 15%
14,COC(=O)C1(C)CCCC2(C)C3CCC4CC3(C=C4CO)CCC12 (centres undefined),95.7 ± 14%
15,O=S(=O)(O)c1cc(N=Nc2cc(S(=O)(=O)O)c3ccccc3c2O)ccc1/C=C/c1ccc(N=Nc2cc(S(=O)(=O)O)c3ccccc3c2O)cc1S(=O)(=O)O,110 ± 24%
16,Nc1ccc2c(c1)CN1C(=O)c3ccccc3C1=N2,72.9 ± 5.6%
17,CC(C)C1(Cl)CCC2C3(C)CCCC(C)(C(=O)O)C3CC(Cl)C2(Cl)C1Cl (centres undefined),94.6 ± 30%
18,COc1ccc2nc3cc([N+](=O)[O-])ccc3c(NNc3ccccc3)c2c1,76.2 ± 22%
19,COC(=O)/C(=N\NC(=O)c1ccccc1O)C(C#N)c1ccccc1 (centres undefined),99.9 ± 33%
20,O=C([O-])c1cc(I)cc(I)c1O.O=C([O-])c1cc(I)cc(I)c1O.[Mn+2],77.4 ± 10%

row,Structure (SMILES),cell growth
1,C/C(=N\NC(=S)N(C)C)c1ccccn1.[Cu][Br],11.1 ± 5.9%
2,CCCCCCCCCCCCCCCC[N+](C)(C)CCl,104 ± 17%
3,CC[C@]1(O)C[C@H]2CN(CCc3c([nH]c4ccccc34)[C@@](C(=O)OC)(c3cc4c(cc3OC)N(C=O)[C@H]3[C@@](O)(C(=O)OC)[C@H](OC(C)=O)[C@]5(CC)C=CCN6CC[C@]43[C@@H]65)C2)C1,27 ± 6%
4,COC(=O)Nc1nc2ccc(Br)cc2[nH]1,107 ± 23%
5,NC(=Nc1nc(-c2ccccn2)cc2ccccc12)c1ccccn1,9.1 ± 2.3%
6,Cc1[nH]c(=O)[nH]c(=O)c1/C=C/C(=O)NC(CO)CC(C)C (centres undefined),94.2 ± 22%
7,CC(=O)Nc1ccc(-c2nc3ccccc3s2)cc1,171 ± 32%
8,S=C1Nc2cnc3ccccc3c2SC1c1ccccc1 (centres undefined),9.8 ± 3.9%
9,N#CC(c1ccccc1)N(CCCCCCN(C(=O)c1ccccc1)C(C#N)c1ccccc1)C(=O)c1ccccc1 (centres undefined),122 ± 23%
10,COc1cc2oc(=O)cc(C)c2cc1[N+](=O)[O-],137 ± 45%
11,CC[n+]1c(-c2ccccc2)c2cc(N)ccc2c2ccc(N)cc21,15 ± 9.7%
12,O=C1C=CC(=O)c2c(O)c(N3CCN(CCOCCO)CC3)c(Br)c(O)c21,18 ± 6.4%
13,CC(C)CCCCCCCCCCCCC(=O)NCC(=O)NC1C(C)OC(Nc2ncnc3nc[nH]c23)C(O)C1O (centres undefined),17.4 ± 6.2%
14,O=C1C=C(Nc2ccccc2C(=O)CC(=O)C(=O)Nc2ccc(Cl)c(Cl)c2)c2ccccc2C1=O,79.6 ± 13%
15,CC(=O)N(C)c1ccc(Nc2cc(C)[nH]c3ccc4ncnc4c23)cc1,81.9 ± 23%
16,COc1cc2cc3c4cc(OC)c(OC)cc4cc[n+]3c(C)c2cc1OC.O=C(O)CS(=O)(=O)[O-],53.7 ± 9.7%
17,COc1ccc(OC)c(-c2cc(=O)c3c(OC)c(OC)c(OC)c(OC)c3o2)c1,128 ± 50%
18,COC1=CC(=O)c2c(ccc3ncnc(N)c23)C1=O,79.1 ± 20%
19,N#CC(=S)Nc1ccc(Cl)c(Cl)c1,90.6 ± 12%
